Results from PubChem BioAssay.
Active and inactive are the calls of the source.

What was measured:
[1] = binders of probe aFSTL3 on microarray, primary screen, stem cell growth factor project, biochemical, small-molecule microarray, fluorescence 635/667 (AID 1064); details: higher = more signal;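 note: measures binding of the biotinylated anti-FSTL3 antibody to printed compounds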
[2] = binders from COS7 lysate, DM2A8 probe, primary screen, torsin A project, cell lysate, small-molecule microarray, fluorescence 635/667 (AID 1065); details: higher = more signal, COS7 lysate expressing mutant human TOR1A
[3] = binders of probe aFGF2 on microarray, primary screen, stem cell growth factor project, biochemical, small-molecule microarray, fluorescence 635/667 (AID 1067); details: higher = more signal;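 note: measures binding of biotinylated aFGF2 protein to printed compounds on slides; z-score merges feature fluorescence and signal-to-noise across triplicate slides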
[4] = binders of probe aFGF10 on microarray, primary screen, stem cell growth factor project, biochemical, small-molecule microarray, fluorescence 635/667 (AID 1071); details: higher = more signal;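 note: score merges 667 nm spot intensity and signal to noise from triplicate slides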
[5] = biological target: Neurogenic locus notch homolog protein 2 (Homo sapiens) (UniProt Q04721); test: Notch2 binders on small-molecule microarrays, primary screen, biochemical, small-molecule microarray, 635 nm fluorescence, stem cell growth factors (AID 1073); details: Notch2 binding, higher = more signal
[6] = biological target: Pro-neuregulin-1, membrane-bound isoform (Homo sapiens) (UniProt Q02297); test: NRG1 binders on small-molecule microarrays, primary screen, psychiatric disease protein project, biochemical, small-molecule microarray, fluorescence 635/667 (AID 1075); details: NRG1 binding, 635 nm fluorescence, higher = more signal;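 note: score combines 667 nm spot fluorescence with signal to noise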
[7] = test system: Neuregulin-1 EGF-like domain; test: binders of neuregulin-1 EGF-like domain, primary screen, biochemical, small-molecule microarray, 635 nm fluorescence (AID 1081); details: small-molecule microarray binding, higher = more signal;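 note: binding of the protein to compounds printed on small-molecule microarray slides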
[8] = FRG1 promoter luciferase signal modulators, primary screen, FRG1 inhibition for FSHD, cell-based, C2C12 myotubes, firefly/Renilla luciferase, luminescence (AID 1084); details: higher = more signal, called active from +8 up or from −8 down
[9] = binders of probe aFST on microarray, primary screen, stem cell growth factor project, biochemical, small-molecule microarray, fluorescence 635/667 (AID 1086); details: higher = more signal;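 note: score merges 667 nm fluorescence with signal-to-noise of each printed compound spot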
[10] = binders of probe aHhip on microarray, primary screen, stem cell growth factor project, biochemical, small-molecule microarray, fluorescence 635/667 (AID 1087); details: higher = more signal;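 note: score merges spot fluorescence at 667nm with spot signal to noise ratio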
[11] = test system: PRMT1 (protein arginine N-methyltransferase 1); test: PRMT1 binders on small-molecule microarrays, primary screen, biochemical, small-molecule microarray, 635 nm fluorescence (AID 1088); details: small-molecule microarray binding, higher = more signal;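 note: binding of Prmt1 protein to compounds spotted on small-molecule microarray slides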
[12] = yeast growth modulation, basal conditions, primary screen, YJM789 clinical isolate, OD600, 24 h (AID 1089);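 note: growth of clinical yeast isolate S. cerevisiae YJM 789 seeded 1000 cells per well; test concentration not given here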; details: S. cerevisiae YJM789 growth, higher = more signal, called active from +8 up or from −8 down
[13] = fission yeast growth modulation, primary screen, strain 972, OD600, 24 h, no modulator (AID 1090);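 note: basal condition with compound alone and no growth modifier present; test concentration not given here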; details: S. pombe 972 growth, higher = more signal, called active from +8 up or from −8 down
[14] = S. cerevisiae growth modulation with rapamycin, primary screen, strain BY4716, OD600, 96 h (AID 1091); details: higher = more signal, called active from +8 up or from −8 down; note: test concentration not given here
[15] = biological target: Torsin-1A-interacting protein 2 (Homo sapiens) (UniProt Q8NFQ8); test: LULL1 binders on small-molecule microarray, primary screen, cell lysate, human LULL1 lysate, 635/667 nm fluorescence (AID 1092); details: hLULL1 lysate binding, 635 nm fluorescence, higher = more signal;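 note: probe is lysate of COS7 cells overexpressing human LULL1; score merges per-feature 667 nm fluorescence with signal-to-noise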
[16] = E. coli growth modulation, two-sided OD650, primary screen, E. coli filamentation project, strain DRC41, 24 h (AID 1093); details: OD650, 24 h, higher = more signal, called active from +8 up or from −8 down;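 note: MC1000 strain lacking acrAB efflux and sulA so SOS filamentation is blocked; test concentration not given here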
[17] = small-molecule microarray binders of probe aLefty2, primary screen, biochemical, biotinylated probe, 635/667 nm fluorescence (AID 1094); details: higher = more signal;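 note: score merges spot fluorescence near 667 nm with spot signal-to-noise ratio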
[18] = test system: Noggin (protein binding on small-molecule microarray); test: Noggin binders on small-molecule microarray, primary screen, biochemical, 635/667 nm fluorescence (AID 1095); details: 635 nm fluorescence, higher = more signal;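 note: score merges 667 nm feature fluorescence with signal to noise over triplicate slides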
[19] = biological target: Neurogenic locus notch homolog protein 3 (Homo sapiens) (UniProt Q9UM47); test: NOTCH3 binders on small-molecule microarray, primary screen, biochemical, 635/667 nm fluorescence (AID 1096); details: NOTCH3 binding, 635 nm fluorescence, higher = more signal
[20] = small-molecule microarray binders of probe aEGFR, primary screen, biochemical, biotinylated probe, 635/667 nm fluorescence (AID 1097); details: higher = more signal;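 note: probe is a biotinylated anti-EGFR antibody binding compounds printed on slides; score combines fluorescence near 667 nm and signal to noise of each spot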

Neurogenic locus notch homolog protein 3 (Homo sapiens), sequence (Q9UM47 whole entry, looked up): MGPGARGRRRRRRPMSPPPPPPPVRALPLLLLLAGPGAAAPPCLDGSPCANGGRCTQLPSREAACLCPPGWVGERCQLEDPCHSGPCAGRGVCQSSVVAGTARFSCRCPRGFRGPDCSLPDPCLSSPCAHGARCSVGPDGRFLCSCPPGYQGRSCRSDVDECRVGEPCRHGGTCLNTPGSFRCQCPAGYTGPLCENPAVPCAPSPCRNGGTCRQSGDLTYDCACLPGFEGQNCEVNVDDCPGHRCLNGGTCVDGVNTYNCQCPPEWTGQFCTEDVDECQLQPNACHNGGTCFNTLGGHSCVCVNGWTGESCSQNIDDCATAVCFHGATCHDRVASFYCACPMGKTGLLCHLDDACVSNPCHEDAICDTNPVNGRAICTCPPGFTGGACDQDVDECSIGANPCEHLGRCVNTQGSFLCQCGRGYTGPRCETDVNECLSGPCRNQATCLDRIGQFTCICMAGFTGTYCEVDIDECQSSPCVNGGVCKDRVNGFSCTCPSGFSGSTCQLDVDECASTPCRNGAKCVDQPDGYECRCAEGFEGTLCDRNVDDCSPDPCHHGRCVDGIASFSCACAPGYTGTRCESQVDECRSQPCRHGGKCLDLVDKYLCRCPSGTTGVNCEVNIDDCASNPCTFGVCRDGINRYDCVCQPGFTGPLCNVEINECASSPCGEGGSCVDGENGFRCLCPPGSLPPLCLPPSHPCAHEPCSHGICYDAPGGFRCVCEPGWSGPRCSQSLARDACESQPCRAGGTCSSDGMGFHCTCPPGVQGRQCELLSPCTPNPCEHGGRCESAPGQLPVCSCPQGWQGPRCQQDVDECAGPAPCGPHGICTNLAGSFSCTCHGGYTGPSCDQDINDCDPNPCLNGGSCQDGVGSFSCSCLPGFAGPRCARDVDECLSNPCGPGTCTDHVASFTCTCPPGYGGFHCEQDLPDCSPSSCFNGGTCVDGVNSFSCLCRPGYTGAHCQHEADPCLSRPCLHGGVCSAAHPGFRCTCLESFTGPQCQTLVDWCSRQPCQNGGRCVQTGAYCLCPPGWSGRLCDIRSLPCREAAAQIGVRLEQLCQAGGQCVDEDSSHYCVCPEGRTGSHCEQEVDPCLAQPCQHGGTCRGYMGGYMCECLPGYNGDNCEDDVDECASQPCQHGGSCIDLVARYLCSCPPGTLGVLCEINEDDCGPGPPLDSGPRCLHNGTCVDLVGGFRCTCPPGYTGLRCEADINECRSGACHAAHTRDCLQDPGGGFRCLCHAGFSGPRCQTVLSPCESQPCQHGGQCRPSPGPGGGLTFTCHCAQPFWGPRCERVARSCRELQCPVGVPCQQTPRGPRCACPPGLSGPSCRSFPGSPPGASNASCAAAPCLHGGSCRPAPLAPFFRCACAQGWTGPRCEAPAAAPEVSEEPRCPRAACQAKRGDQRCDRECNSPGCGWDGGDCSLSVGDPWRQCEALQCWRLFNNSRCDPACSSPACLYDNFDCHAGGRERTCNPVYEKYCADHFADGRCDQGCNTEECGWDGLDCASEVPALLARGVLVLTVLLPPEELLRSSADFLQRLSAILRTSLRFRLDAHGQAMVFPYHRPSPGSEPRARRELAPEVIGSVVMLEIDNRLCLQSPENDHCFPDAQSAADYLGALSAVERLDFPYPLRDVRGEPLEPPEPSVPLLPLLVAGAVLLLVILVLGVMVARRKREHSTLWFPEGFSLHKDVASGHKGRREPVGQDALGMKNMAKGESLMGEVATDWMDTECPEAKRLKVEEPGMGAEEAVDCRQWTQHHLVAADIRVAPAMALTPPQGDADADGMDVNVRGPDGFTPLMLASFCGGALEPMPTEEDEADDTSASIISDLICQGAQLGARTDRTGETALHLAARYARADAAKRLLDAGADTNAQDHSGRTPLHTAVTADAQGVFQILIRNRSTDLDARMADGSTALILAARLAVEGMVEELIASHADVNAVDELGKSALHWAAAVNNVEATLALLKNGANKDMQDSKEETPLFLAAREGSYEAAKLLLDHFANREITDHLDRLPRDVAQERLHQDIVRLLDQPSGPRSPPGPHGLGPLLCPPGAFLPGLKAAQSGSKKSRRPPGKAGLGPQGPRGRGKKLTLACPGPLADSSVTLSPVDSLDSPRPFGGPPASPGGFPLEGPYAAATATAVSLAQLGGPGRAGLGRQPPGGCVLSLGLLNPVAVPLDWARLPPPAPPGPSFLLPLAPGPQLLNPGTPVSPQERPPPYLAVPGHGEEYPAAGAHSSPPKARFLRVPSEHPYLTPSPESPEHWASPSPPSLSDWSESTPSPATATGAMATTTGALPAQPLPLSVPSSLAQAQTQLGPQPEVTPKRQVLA
Neurogenic locus notch homolog protein 2 (Homo sapiens), sequence (Q04721 whole entry, looked up, canonical isoform): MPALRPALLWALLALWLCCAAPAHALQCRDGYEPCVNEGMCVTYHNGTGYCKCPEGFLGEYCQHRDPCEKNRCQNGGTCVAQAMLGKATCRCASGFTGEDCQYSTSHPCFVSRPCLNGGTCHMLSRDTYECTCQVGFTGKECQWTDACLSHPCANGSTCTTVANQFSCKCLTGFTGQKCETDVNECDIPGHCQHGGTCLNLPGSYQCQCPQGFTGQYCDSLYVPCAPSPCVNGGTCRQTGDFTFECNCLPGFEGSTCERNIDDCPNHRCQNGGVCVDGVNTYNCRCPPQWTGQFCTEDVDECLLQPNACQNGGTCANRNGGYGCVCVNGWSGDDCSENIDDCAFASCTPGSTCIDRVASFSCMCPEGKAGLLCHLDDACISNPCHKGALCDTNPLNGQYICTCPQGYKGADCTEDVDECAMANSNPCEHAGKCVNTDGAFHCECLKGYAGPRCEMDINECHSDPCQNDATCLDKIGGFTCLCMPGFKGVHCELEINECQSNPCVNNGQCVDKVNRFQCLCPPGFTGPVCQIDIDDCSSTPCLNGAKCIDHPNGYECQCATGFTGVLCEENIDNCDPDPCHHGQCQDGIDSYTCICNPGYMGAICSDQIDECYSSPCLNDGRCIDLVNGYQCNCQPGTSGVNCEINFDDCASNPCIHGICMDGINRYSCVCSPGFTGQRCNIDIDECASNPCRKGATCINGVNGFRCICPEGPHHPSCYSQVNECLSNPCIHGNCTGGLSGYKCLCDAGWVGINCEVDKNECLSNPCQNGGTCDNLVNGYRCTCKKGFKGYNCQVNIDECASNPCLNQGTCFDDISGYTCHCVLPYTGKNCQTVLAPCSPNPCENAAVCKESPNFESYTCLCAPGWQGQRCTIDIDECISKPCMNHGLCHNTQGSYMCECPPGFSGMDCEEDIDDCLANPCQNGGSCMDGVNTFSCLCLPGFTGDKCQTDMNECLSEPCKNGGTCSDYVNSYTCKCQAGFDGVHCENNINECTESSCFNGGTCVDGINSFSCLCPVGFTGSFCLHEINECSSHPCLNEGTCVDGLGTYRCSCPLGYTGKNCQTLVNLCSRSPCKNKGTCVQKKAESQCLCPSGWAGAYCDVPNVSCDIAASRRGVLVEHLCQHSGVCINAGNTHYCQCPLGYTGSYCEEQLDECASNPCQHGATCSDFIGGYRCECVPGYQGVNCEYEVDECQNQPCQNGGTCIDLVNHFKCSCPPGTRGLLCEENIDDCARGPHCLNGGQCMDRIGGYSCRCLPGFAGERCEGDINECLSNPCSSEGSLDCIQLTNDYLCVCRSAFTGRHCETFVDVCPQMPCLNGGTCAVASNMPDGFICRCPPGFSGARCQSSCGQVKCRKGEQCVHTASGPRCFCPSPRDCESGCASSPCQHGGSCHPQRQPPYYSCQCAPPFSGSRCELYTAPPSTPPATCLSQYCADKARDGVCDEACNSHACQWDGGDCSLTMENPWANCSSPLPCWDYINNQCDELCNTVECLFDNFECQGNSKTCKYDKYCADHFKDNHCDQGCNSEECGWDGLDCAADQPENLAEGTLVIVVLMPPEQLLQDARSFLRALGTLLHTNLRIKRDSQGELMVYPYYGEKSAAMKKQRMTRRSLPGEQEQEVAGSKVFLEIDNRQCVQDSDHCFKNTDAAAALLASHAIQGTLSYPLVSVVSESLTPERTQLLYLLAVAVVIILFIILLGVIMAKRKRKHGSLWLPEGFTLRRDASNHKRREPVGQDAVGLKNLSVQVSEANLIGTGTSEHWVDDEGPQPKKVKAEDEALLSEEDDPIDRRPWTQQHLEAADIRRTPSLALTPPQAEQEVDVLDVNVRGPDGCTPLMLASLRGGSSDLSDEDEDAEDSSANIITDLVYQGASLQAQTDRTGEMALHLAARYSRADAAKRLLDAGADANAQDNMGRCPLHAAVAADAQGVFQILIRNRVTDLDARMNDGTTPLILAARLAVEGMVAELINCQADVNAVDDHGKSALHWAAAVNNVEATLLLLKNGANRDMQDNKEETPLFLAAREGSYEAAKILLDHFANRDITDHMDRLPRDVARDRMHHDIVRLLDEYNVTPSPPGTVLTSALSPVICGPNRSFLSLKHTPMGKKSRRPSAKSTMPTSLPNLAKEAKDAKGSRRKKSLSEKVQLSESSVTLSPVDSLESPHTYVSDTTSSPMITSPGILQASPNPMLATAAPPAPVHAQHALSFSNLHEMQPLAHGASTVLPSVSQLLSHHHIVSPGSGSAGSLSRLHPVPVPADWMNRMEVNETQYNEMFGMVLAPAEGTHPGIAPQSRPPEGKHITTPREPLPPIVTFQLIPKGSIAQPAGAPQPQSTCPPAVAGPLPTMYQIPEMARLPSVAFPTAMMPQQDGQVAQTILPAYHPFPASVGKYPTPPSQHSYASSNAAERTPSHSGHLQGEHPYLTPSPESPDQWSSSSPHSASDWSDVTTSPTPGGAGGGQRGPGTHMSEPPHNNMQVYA

Row | SMILES | composite z-score [1] | composite z-score [2] | composite z-score [3] | composite z-score [4] | composite z-score [5] | composite z-score [6] | composite z-score [7] | z-score [8] | composite z-score [9] | composite z-score [10] | composite z-score [11] | z-score [12] | z-score [13] | z-score [14] | composite z-score [15] | z-score [16] | composite z-score [17] | composite z-score [18] | composite z-score [19] | composite z-score [20]
1 | [N-]=[N+]=NCc1ccccc1C[C@@]1(C(=O)NCCN2CCOCC2)N=C(c2ccc(OCCCO)cc2)O[C@@H]1c1ccccc1 | -0.0252 | -0.539 | -0.0514 | 0.246 | 0.266 | 1.12 | 1.28 | -3.05 (inactive) | 0.804 | -0.0994 | 1.37 | -0.941 (inactive) | -3.76 (inactive) | 15.8 (active) | 2.96 | -0.304 (inactive) | -0.0073 | 0.565 | 0.65 | -0.0128
2 | O=C(c1ccccc1)N1Cc2ccccc2C[C@@]2(N=C(c3ccc(OCCCO)cc3)O[C@H]2c2ccccc2)C1=O | -0.302 | 0.564 | -0.0538 | 0.458 | 1.13 | 1.05 | 1.21 | -3.39 (inactive) | 0.229 | 0.201 | 1.54 | -0.68 (inactive) | -10.3 (active) | 5.51 (inactive) | 2.81 | -0.231 (inactive) | -0.0982 | 1.73 | 1.09 | 0.024
3 | C[N+](C)(C)CCCC[C@@H]1NC(=O)[C@H]2C[C@@H](C(=O)NCCCCCN)[C@@H](c3ccc(O)cc3)N2C1=O | 0.0912 | 1.95 | -0.0593 | 0.873 | 0.717 | 1.79 | 1.21 | -0.0231 (inactive) | 1.2 | 0.0722 | 1.54 | -0.407 (inactive) | -2.01 (inactive) | -1.2 (inactive) | 3.06 | -0.162 (inactive) | 0.0829 | 1.57 | 1.11 | 0.152
4 | COC(=O)[C@@]1(Cc2ccc(F)cc2)[C@H]2c3cc(C(=O)N4CCCC4)n(Cc4ccc(OC(F)(F)F)cc4)c3C[C@H]2CN1C(=O)c1ccccc1 | 0.262 | -0.292 | 0.0336 | 0.334 | 1.08 | 0.621 | 0.71 | 1.45 (inactive) | 0.401 | -0.0074 | -1.08 | 0.646 (inactive) | 0.693 (inactive) | -0.16 (inactive) | 2.1 | -1.01 (inactive) | -0.0238 | -1.2 | -1.23 | -0.0472
5 | CO[C@H]1O[C@H](CO)[C@@H](OC(=O)Nc2cccc(F)c2)[C@H](OC(=O)c2cc3ccccc3[nH]2)[C@H]1OC(=O)c1cc2ccccc2[nH]1 | -0.277 | -0.108 | -0.0355 | 0.463 | -0.0665 | 1.33 | 0.24 | -1.46 (inactive) | -0.238 | -0.0726 | 0.669 | -2 (inactive) | 0.201 (inactive) | 0.296 (inactive) | 0.338 | -0.178 (inactive) | -0.15 | 0.696 | 0.0453 | -0.1
6 | C=CC[C@H](OC(=O)Nc1ccc(SC)cc1)c1ccc(O)c(F)c1 | 0.57 | 0.274 | -0.102 | -0.575 | -1.19 | 0.659 | 1.07 | 8.09 (active) | -0.512 | -0.156 | -0.487 | -22.7 (active) | -19.7 (active) | -1.19 (inactive) | 1.04 | 0.622 (inactive) | -0.106 | -0.176 | 0.223 | -0.14
7 | COC(=O)[C@@]1(Cc2ccc(F)cc2)[C@H]2c3cc(C(=O)N4CCCC4)n(C[C@H](O)CO)c3C[C@H]2CN1C(=O)c1ccccc1 | 0.468 | 0.501 | 0.474 | 0.697 | 1.17 | 2.15 | 1.16 | 3.49 (inactive) | 1.42 | 1.35 | -0.399 | -0.161 (inactive) | 1.34 (inactive) | -0.0363 (inactive) | 1.57 | -0.836 (inactive) | 1.03 | -0.123 | 0.176 | 0.732
8 | [N-]=[N+]=Nc1ccccc1C[C@]1(C(=O)N2CCCCC2)N=C(c2ccc(OCCCO)cc2)O[C@H]1c1ccccc1 | 0.484 | 0.593 | -0.0332 | 1.21 | 1.36 | 0.733 | 1.08 | -3.1 (inactive) | 0.933 | 0.154 | 1.33 | -0.44 (inactive) | -9.22 (active) | 0.926 (inactive) | 2.74 | 1 (inactive) | 0.131 | 0.595 | 1.1 | 0.279
9 | OCCCc1cc[n+](Cc2cc3c(cc2Br)OCO3)cc1 | 0.622 | -0.226 | -0.116 | -0.782 | -0.914 | 1.23 | 0.583 | 0.584 (inactive) | -0.222 | -0.383 | 0.115 | -0.41 (inactive) | -0.688 (inactive) | -0.213 (inactive) | -0.0854 | 0.0566 (inactive) | 0.193 | -0.617 | -0.785 | -0.12
10 | O=C1c2ccccc2[C@@]2(Cc3ccccc3N(CC(F)(F)F)C2=O)[C@H](c2ccc(CO)cc2)N1Cc1ccccc1 | 0.386 | 0.0025 | -0.124 | 0.316 | -0.661 | 0.0876 | -0.533 | 0.605 (inactive) | -0.0539 | -0.129 | 0.349 | 0.633 (inactive) | -0.269 (inactive) | -1.49 (inactive) | -0.117 | -1.91 (inactive) | -0.147 | 0.666 | -0.242 | -0.177
